Measured values reported in the supplement of paper PMC12645437, “Orthogonal IMiD-Degron Pairs Induce Selective Protein Degradation in Cells” (ACS Chemical Biology, 2025).
In all, about 8,300 sequences were measured (“log2 fold change of degron read counts, EGFP-low vs EGFP+ sorted cells (limma voom), compound-induced degradation”: median about -1.1, highest 2% from about 3.2 on). Only a selection was taken, and the highest values are over-represented in it overall.

T1: CRBN, Q96SW2
T1 chain: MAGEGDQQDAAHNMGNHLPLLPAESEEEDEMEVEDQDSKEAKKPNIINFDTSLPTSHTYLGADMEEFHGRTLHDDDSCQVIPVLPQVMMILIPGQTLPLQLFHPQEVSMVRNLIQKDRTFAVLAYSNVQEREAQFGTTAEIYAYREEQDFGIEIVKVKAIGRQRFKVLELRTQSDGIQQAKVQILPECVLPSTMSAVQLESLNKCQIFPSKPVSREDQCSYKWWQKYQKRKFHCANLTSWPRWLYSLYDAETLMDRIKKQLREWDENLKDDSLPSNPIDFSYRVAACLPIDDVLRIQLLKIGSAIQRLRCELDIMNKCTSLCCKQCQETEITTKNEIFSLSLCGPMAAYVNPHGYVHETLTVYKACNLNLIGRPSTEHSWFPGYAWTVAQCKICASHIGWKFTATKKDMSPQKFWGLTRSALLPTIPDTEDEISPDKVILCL


Target: T1, CRBN, Q96SW2
Assay: log2 fold change of degron read counts, EGFP-low vs EGFP+ sorted cells (limma voom), compound-induced degradation; higher = more compound-induced degradation of the degron-EGFP fusion; degrons are variants of IKZF1/3 zinc finger 2; compound dose not given here
Conditions: Jurkat, 18 h
[1] = compound: compound 19 (5-tert-butyl-thalidomide)
[2] = compound: compound 22 (5-morpholino-thalidomide)
[3] = compound: compound 33 (diphenyl IMiD analogue)
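Note: pooled lentiviral library of zinc finger degron-EGFP fusions in mCherry-positive Jurkat cells, FACS-sorted after compound exposure, with degron abundance counted by next-generation sequencing.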

Row | Sequence | log2 fold change of degron read counts [1] | log2 fold change of degron read counts [2] | log2 fold change of degron read counts [3] | log2 fold change of degron read counts (compound: thalidomide)
1 | FICPICGHFFTQKGNLLRHIKL [46F_47I_49P_50I_52G_53H_54F_55F_67L_, Q9UKT9] | -1.6 | -2.08 | -1.13 | -1.31
2 | LWCPICGFTCTQKGNLLRHIKL [46L_47W_49P_50I_52G_53F_54T_55C_67L_, Q9UKT9] | 3.24 | 3.71 | 3.05 | 2.09
3 | LYCPICGFTCTQKGNLLRHIKL [46L_47Y_49P_50I_52G_53F_54T_55C_67L_, Q9UKT9] | 3.6 | 3.63 | 2.97 | 2.63
4 | LGCPICGFTCTQKGNLLRHIKL [46L_47G_49P_50I_52G_53F_54T_55C_67L_, Q9UKT9] | 3.65 | 2.87 | 1.97 | 1.36
5 | LECPICGFTCTQKGNLLRHIKL [46L_47E_49P_50I_52G_53F_54T_55C_67L_, Q9UKT9] | 1.1 | 0.00767 | 2.64 | 3.38
6 | LECEICGFTCTQKGNLLRHIKL [46L_47E_49E_50I_52G_53F_54T_55C_67L_, Q9UKT9] | 0.26 | -0.872 | 1.66 | 2.87
7 | LQCNQCGFICTQKGNLLRHIKL [46L_47Q_49N_50Q_52G_53F_54I_55C_67L_, Q9UKT9] | -2.79 | -2.4 | -2.23 | -0.473
8 | FVCNQCGRTFTQKGNLLRHIKL [46F_47V_49N_50Q_52G_53R_54T_55F_67L_, Q9UKT9] | -2.81 | -2.9 | -2.85 | -2.6
9 | FACDQCGAIFTQKGNLLRHIKL [46F_47A_49D_50Q_52G_53A_54I_55F_67L_, Q9UKT9] | -1.3 | -2.79 | -2.17 | -2.61
10 | FECEICGHHFTQKGNLLRHIKL [46F_47E_49E_50I_52G_53H_54H_55F_67L_, Q9UKT9] | -3.57 | -3.77 | -3.12 | -3.14
11 | FWCPICGRHFTQKGNLLRHIKL [46F_47W_49P_50I_52G_53R_54H_55F_67L_, Q9UKT9] | 0.105 | 0.12 | -0.0382 | -0.795
12 | FTCNQCGANFTQKGNLLRHIKL [46F_47T_49N_50Q_52G_53A_54N_55F_67L_, Q9UKT9] | -2.31 | -1.9 | -1.02 | -1.51
13 | FCCEQCGAQFTQKGNLLRHIKL [46F_47C_49E_50Q_52G_53A_54Q_55F_67L_, Q9UKT9] | -0.606 | -1.61 | 0.54 | -0.701
14 | FFCDVCGAGFTQKGNLLRHIKL [46F_47F_49D_50V_52G_53A_54G_55F_67L_, Q9UKT9] | 2.13 | 0.815 | -0.261 | -2.07
15 | FICEICGRFFTQKGNLLRHIKL [46F_47I_49E_50I_52G_53R_54F_55F_67L_, Q9UKT9] | -1.91 | -1.81 | -0.249 | -0.59
16 | FRCNICGAFFTQKGNLLRHIKL [46F_47R_49N_50I_52G_53A_54F_55F_67L_, Q9UKT9] | -1.52 | -1.67 | -0.33 | 0.791
17 | FTCEQCGATFTQKGNLLRHIKL [46F_47T_49E_50Q_52G_53A_54T_55F_67L_, Q9UKT9] | -2.43 | -0.729 | 0.386 | 0.407
18 | LNCPICGFTCTQKGNLLRHIKL [46L_47N_49P_50I_52G_53F_54T_55C_67L_, Q9UKT9] | 2.24 | 1.48 | 1.4 | 1.99
19 | LCCPICGFTCTQKGNLLRHIKL [46L_47C_49P_50I_52G_53F_54T_55C_67L_, Q9UKT9] | 2.3 | 2.71 | 3.14 | 3.38
20 | LDCPICGFTCTQKGNLLRHIKL [46L_47D_49P_50I_52G_53F_54T_55C_67L_, Q9UKT9] | 1.14 | 0.297 | 1.7 | 2.41
